{
  "source": "PubChem BioAssay AID1835",
  "about": "(Johns Hopkins Ion Channel Center, 2009)",
  "note": "Hit rate of the full screen: of about 2,400 compounds, about 750 (31%) were called active.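 Rule for the calls: active = median signal gain over dofetilide-blocked control wells reaching their mean plus 3 SD, so readout 1 at least 0; inactive = the rest.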 The list shows a part of the results.",
  "data": [
    {"molecular_target": "Voltage-gated inwardly rectifying potassium channel KCNH2 (Homo sapiens) (UniProt Q12809)", "sequence (Q12809 whole entry, looked up)": "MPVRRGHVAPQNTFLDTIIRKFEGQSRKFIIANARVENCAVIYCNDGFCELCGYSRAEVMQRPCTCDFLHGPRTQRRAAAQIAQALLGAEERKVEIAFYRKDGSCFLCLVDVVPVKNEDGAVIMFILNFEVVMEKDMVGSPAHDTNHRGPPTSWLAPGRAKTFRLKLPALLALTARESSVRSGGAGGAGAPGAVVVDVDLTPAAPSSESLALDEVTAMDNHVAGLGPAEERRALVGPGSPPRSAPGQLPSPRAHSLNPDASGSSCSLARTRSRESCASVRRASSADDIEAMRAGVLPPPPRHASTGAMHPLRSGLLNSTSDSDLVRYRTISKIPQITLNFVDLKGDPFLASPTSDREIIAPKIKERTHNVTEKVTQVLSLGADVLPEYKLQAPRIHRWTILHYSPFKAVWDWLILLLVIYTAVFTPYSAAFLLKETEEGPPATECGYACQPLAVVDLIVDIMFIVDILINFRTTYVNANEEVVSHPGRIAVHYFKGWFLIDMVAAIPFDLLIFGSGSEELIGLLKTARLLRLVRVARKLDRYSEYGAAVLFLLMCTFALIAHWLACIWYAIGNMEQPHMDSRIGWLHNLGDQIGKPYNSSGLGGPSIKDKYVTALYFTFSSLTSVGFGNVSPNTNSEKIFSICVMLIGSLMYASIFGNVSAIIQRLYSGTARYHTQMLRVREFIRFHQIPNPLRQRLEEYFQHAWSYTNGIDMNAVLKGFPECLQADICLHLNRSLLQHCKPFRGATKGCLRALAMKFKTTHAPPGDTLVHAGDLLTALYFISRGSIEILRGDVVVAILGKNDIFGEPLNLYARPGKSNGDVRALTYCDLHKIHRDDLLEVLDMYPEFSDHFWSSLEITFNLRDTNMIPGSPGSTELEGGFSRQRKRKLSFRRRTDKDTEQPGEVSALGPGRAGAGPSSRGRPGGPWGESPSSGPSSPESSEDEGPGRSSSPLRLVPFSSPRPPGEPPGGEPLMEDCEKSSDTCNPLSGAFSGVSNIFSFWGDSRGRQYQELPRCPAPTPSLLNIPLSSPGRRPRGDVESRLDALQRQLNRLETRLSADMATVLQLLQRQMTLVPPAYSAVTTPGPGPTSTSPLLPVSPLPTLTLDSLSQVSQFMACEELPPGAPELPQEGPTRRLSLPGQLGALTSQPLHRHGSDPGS", "assay": "hERG protection against dofetilide inhibition, confirmation, cell-based, thallium flux, duplicate retest, dofetilide IC70 (AID 1835)", "conditions": "hERG cell line, FluxOR thallium flux, dofetilide-blocked; at 10 µM; hits give high values", "values": [
      {"smiles": "COc1cc2c(cc1OC)C(C)N(C(=S)NC(=O)c1ccccc1)CC2", "note": "(stereo unspecified)", "activity increase over dofetilide control, less the hit threshold": "-18% (inactive)"},
      {"smiles": "CCOc1cc(N2CCOCC2)c(OCC)cc1NC(=O)CCC1CCCC1", "activity increase over dofetilide control, less the hit threshold": "-11% (inactive)"},
      {"smiles": "Cc1ccc(NC(=O)CCc2nc3sc4c(c3c(=O)[nH]2)CCCC4)c(Br)c1", "activity increase over dofetilide control, less the hit threshold": "-17% (inactive)"},
      {"smiles": "Cc1ccccc1C(=O)c1cn[nH]c1-c1ccccc1O", "activity increase over dofetilide control, less the hit threshold": "-29% (inactive)"},
      {"smiles": "CSc1nc2sc3c(c2c(=S)[nH]1)CC(C)(C)OC3", "activity increase over dofetilide control, less the hit threshold": "81% (active)"},
      {"smiles": "Cc1ccc(-n2c(=O)c3cc4c(=O)n(-c5ccc(C)c(C)c5)c(=O)c4c(C(=O)c4ccc(C(=O)O)cc4)c3c2=O)cc1C", "activity increase over dofetilide control, less the hit threshold": "-8% (inactive)"},
      {"smiles": "COc1ccc(C(CC(=O)O)NC(=O)C(c2ccccc2)c2ccccc2)cc1", "note": "(stereo unspecified)", "activity increase over dofetilide control, less the hit threshold": "-10% (inactive)"},
      {"smiles": "O=C(Nn1cnnc1)c1ccncc1", "activity increase over dofetilide control, less the hit threshold": "-14% (inactive)"},
      {"smiles": "C/C(=N\\Nc1nc2ccccc2nc1C)c1ccccc1O", "activity increase over dofetilide control, less the hit threshold": "10% (active)"},
      {"smiles": "COc1cc(/C=N/n2cnc3scc(-c4cccs4)c3c2=O)cc(OC)c1OC", "activity increase over dofetilide control, less the hit threshold": "-5% (inactive)"},
      {"smiles": "Cc1nnc(N2C(=O)C(=O)/C(=C(\\O)c3ccc4c(c3)CC(C)O4)C2c2ccccc2)s1", "note": "(stereo unspecified)", "activity increase over dofetilide control, less the hit threshold": "-7% (inactive)"},
      {"smiles": "O=C1CCCN1C(=O)COc1ccccc1[N+](=O)[O-]", "activity increase over dofetilide control, less the hit threshold": "-13% (inactive)"},
      {"smiles": "COCCOC(=O)C1=C(C)Nc2ncnn2C1c1ccc(F)cc1", "note": "(stereo unspecified)", "activity increase over dofetilide control, less the hit threshold": "-26% (inactive)"},
      {"smiles": "Cc1ccc(O)c(C(=O)CC(=O)c2ccc(Cl)cc2)c1", "activity increase over dofetilide control, less the hit threshold": "-2% (inactive)"},
      {"smiles": "COc1ccc(OC)c(S(=O)(=O)Nc2ccc(O)c3ccccc23)c1", "activity increase over dofetilide control, less the hit threshold": "-4% (inactive)"},
      {"smiles": "O=C(NC1CCCC1)C(c1ccncc1)N(Cc1ccccc1F)C(=O)c1csnn1", "note": "(stereo unspecified)", "activity increase over dofetilide control, less the hit threshold": "-1% (inactive)"},
      {"smiles": "Cc1ccc(/C=C/C(=O)C2C(=O)c3ccccc3C2=O)cc1", "activity increase over dofetilide control, less the hit threshold": "42% (active)"},
      {"smiles": "COc1cc(CNn2nnnc2N)ccc1OCC(=O)NC(C)(C)C", "activity increase over dofetilide control, less the hit threshold": "-15% (inactive)"},
      {"smiles": "COc1ccc(CCNC(=O)Cn2c(=O)n(-c3ccc(F)cc3)c(=O)c3sccc32)cc1OC", "activity increase over dofetilide control, less the hit threshold": "-10% (inactive)"},
      {"smiles": "COc1ccc(C(=O)CC(=O)C(=O)Nc2ccc(C)cc2Cl)cc1", "activity increase over dofetilide control, less the hit threshold": "35% (active)"},
      {"smiles": "Cc1ccc(-c2cc(-c3n[nH]c(=S)o3)c3ccccc3n2)cc1", "activity increase over dofetilide control, less the hit threshold": "37% (active)"},
      {"smiles": "O=C(Nc1ccc(N2CCN(C(=O)c3ccc(Cl)cc3)CC2)cc1)c1ccc([N+](=O)[O-])o1", "activity increase over dofetilide control, less the hit threshold": "-11% (inactive)"},
      {"smiles": "Cc1ccc(Nc2nc(-c3ccncc3)cs2)cc1", "activity increase over dofetilide control, less the hit threshold": "-8% (inactive)"},
      {"smiles": "O=C(NC(=S)Nc1ccccc1N1CCCC1)c1ccc([N+](=O)[O-])cc1", "activity increase over dofetilide control, less the hit threshold": "4% (active)"},
      {"smiles": "COc1ccc(S(=O)(=O)N(CCc2ccccc2)CC(=O)O)cc1", "activity increase over dofetilide control, less the hit threshold": "-12% (inactive)"},
      {"smiles": "Cc1c(C(=O)NC(=S)NCc2cccnc2)oc2ccccc12", "activity increase over dofetilide control, less the hit threshold": "-7% (inactive)"},
      {"smiles": "Cc1nnc2ccc(-c3cccc(NC(=O)c4ccc(Cl)nc4)c3)nn12", "activity increase over dofetilide control, less the hit threshold": "-12% (inactive)"},
      {"smiles": "Cc1ccc(C(C)C)c(OCc2n[nH]c(=S)o2)c1", "activity increase over dofetilide control, less the hit threshold": "-4% (inactive)"},
      {"smiles": "c1ccc(Cn2ncc3c(N4CCN(C(c5ccccc5)c5ccccc5)CC4)ncnc32)cc1", "activity increase over dofetilide control, less the hit threshold": "-7% (inactive)"},
      {"smiles": "Cc1ccc(S(=O)(=O)n2cnc3ccccc32)c(C)c1", "activity increase over dofetilide control, less the hit threshold": "-13% (inactive)"},
      {"smiles": "CC(C)NC(=S)N/N=C/c1ccc(C(C)(C)C)cc1", "activity increase over dofetilide control, less the hit threshold": "-13% (inactive)"},
      {"smiles": "COCCn1c(=S)[nH]c2sc3c(c2c1=O)CCC(C)C3", "note": "(stereo unspecified)", "activity increase over dofetilide control, less the hit threshold": "44% (active)"},
      {"smiles": "N=C1C(=O)OCC1c1cc(Cl)ccc1NC(=O)Nc1ccccc1", "note": "(stereo unspecified)", "activity increase over dofetilide control, less the hit threshold": "-9% (inactive)"},
      {"smiles": "C/C(=N\\NC(N)=S)c1cccnc1", "activity increase over dofetilide control, less the hit threshold": "-8% (inactive)"},
      {"smiles": "Cn1cc(/C=C2\\SC(=O)NC2=S)c2ccccc21", "activity increase over dofetilide control, less the hit threshold": "-24% (inactive)"},
      {"smiles": "CC(C)(C)NC(=O)C(=O)NNC(=O)c1ccc(C(C)(C)C)cc1", "activity increase over dofetilide control, less the hit threshold": "38% (active)"},
      {"smiles": "O=C1c2nc3cc(-c4ccco4)[nH]n3c(=O)c2CN1Cc1ccccc1", "activity increase over dofetilide control, less the hit threshold": "-10% (inactive)"},
      {"smiles": "O=c1c2cc(Br)ccc2nc(-c2cccc(C(F)(F)F)c2)n1O", "activity increase over dofetilide control, less the hit threshold": "115% (active)"},
      {"smiles": "O=C(Nc1nnc(C2=COCCO2)o1)c1ccc(Br)cc1", "activity increase over dofetilide control, less the hit threshold": "-42% (inactive)"},
      {"smiles": "O=C(NC(=S)NCCC1=CCCCC1)c1ccc(Br)o1", "activity increase over dofetilide control, less the hit threshold": "27% (active)"},
      {"smiles": "CCCCn1c(N)c(C(=S)NC(=O)CC(C)(C)C)c(=O)n(C)c1=O", "activity increase over dofetilide control, less the hit threshold": "-3% (inactive)"},
      {"smiles": "COc1cc2c(cc1OC)C(c1ccc([N+](=O)[O-])cc1)N(C(C)=O)CC2", "note": "(stereo unspecified)", "activity increase over dofetilide control, less the hit threshold": "-36% (inactive)"},
      {"smiles": "Cc1nc(-c2nc(-c3c(C(=O)NNC(=O)c4ccc(Cl)cc4)noc3C)cs2)cs1", "activity increase over dofetilide control, less the hit threshold": "-17% (inactive)"},
      {"smiles": "COc1nccnc1NS(=O)(=O)c1ccc(NC(=S)NC(=O)c2ccccc2F)cc1", "activity increase over dofetilide control, less the hit threshold": "-17% (inactive)"},
      {"smiles": "O=C(NC(=S)NCCc1ccc(Cl)cc1)c1ccco1", "activity increase over dofetilide control, less the hit threshold": "-7% (inactive)"},
      {"smiles": "CS(=O)(=O)N(CCc1ccccc1)CC(=O)N1CCN(c2ccc(F)cc2)CC1", "activity increase over dofetilide control, less the hit threshold": "-9% (inactive)"},
      {"smiles": "O=c1cc(-c2ccccc2)nc2c(-c3ccccc3)c(C(F)(F)F)[nH]n12", "activity increase over dofetilide control, less the hit threshold": "56% (active)"},
      {"smiles": "Cc1nonc1CN(C)C(=O)c1ccc(OC2CCN(Cc3ccccn3)CC2)cc1", "activity increase over dofetilide control, less the hit threshold": "3% (active)"},
      {"smiles": "CCN1CCN(CC(=O)c2ccc(OC)cc2)CC1", "activity increase over dofetilide control, less the hit threshold": "-17% (inactive)"},
      {"smiles": "COC(=O)Cc1[nH]n(-c2nc3ccccc3s2)c(=O)c1C(C)=Nc1ccc(C)cc1", "activity increase over dofetilide control, less the hit threshold": "-1% (inactive)"},
      {"smiles": "Cc1cccc(C(=O)CC(=O)c2cc(Cl)ccc2O)c1", "activity increase over dofetilide control, less the hit threshold": "-7% (inactive)"},
      {"smiles": "COc1ccc(CCNC(=O)c2cc3ccccc3oc2=O)cc1", "activity increase over dofetilide control, less the hit threshold": "-8% (inactive)"},
      {"smiles": "COc1cc(NC(=O)c2ccccc2OCc2ccccc2)cc(OC)c1OC", "activity increase over dofetilide control, less the hit threshold": "-16% (inactive)"},
      {"smiles": "Cc1nc2ccccc2n1-c1ccccc1", "activity increase over dofetilide control, less the hit threshold": "3% (active)"},
      {"smiles": "CSc1nc(C)c2c(n1)N(c1ccc(C(C)C)cc1)CC2", "activity increase over dofetilide control, less the hit threshold": "-9% (inactive)"},
      {"smiles": "CCOC(=O)C1=C(O)c2ccccc2C(=O)/C1=C\\c1ccc(CC)cc1", "activity increase over dofetilide control, less the hit threshold": "28% (active)"},
      {"smiles": "O=c1c(-c2ccccc2)[n+]([O-])c2ccccc2n1O", "activity increase over dofetilide control, less the hit threshold": "-10% (inactive)"},
      {"smiles": "O=c1c(O)c(-c2cccs2)oc2ccccc12", "activity increase over dofetilide control, less the hit threshold": "62% (active)"},
      {"smiles": "CC1CN(C(=S)NC(=O)c2ccc(Cl)cc2)CC(C)O1", "note": "(stereo unspecified)", "activity increase over dofetilide control, less the hit threshold": "5% (active)"},
      {"smiles": "O=c1cc(-c2c(F)c(F)c(F)c(F)c2F)oc2ccccc12", "activity increase over dofetilide control, less the hit threshold": "2% (active)"},
      {"smiles": "CC1(C)Cc2c(sc(NC(=O)C(=O)N3CCCC3)c2C#N)CO1", "activity increase over dofetilide control, less the hit threshold": "-2% (inactive)"},
      {"smiles": "COc1ccc(-c2c(C)c3ccc(OCC(C)=O)cc3oc2=O)cc1", "activity increase over dofetilide control, less the hit threshold": "-20% (inactive)"},
      {"smiles": "CCOC(=S)NC(=O)c1sc2ccccc2c1Cl", "activity increase over dofetilide control, less the hit threshold": "40% (active)"},
      {"smiles": "CCN(CC)c1ccc(/C=c2\\sc3nnc(-c4ccccc4Cl)n3c2=O)cc1", "activity increase over dofetilide control, less the hit threshold": "-11% (inactive)"},
      {"smiles": "COc1cccc2sc(Nc3nnc(-c4ccc(F)cc4)o3)nc12", "activity increase over dofetilide control, less the hit threshold": "83% (active)"},
      {"smiles": "CC(NC(=O)c1ccncc1)C(C)(C)C", "note": "(stereo unspecified)", "activity increase over dofetilide control, less the hit threshold": "-4% (inactive)"}
    ]}
  ]
}
